Test results as given in the supplement of paper PMC8728848.
Shown is part of a subset that was picked to be rich in the strongest signals.

How the values were obtained:
Assay in all cases: glycan array binding signal (z-score within array); higher = stronger binding
Conditions in all cases: glycan notation: IUPAC condensed, linker removed
[1] = target: Fuc(a1-2)Gal(b1-3)GalNAc(b1-3)Gal(a1-4)Gal(b1-4)Glc
Procedure, shortened: (§1)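 Arrays were curated from the Consortium for Functional Glycomics database, 3228 in total, and kept only where the protein sequence was available. Binding is expressed as a within-array Z-score. This score was averaged across arrays of the same protein sequence at different concentrations or buffers and across linkers, and negative values can be read as non-binding.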

[2] = target: Fuc(a1-2)Gal(b1-4)GlcNAc(b1-2)Man(a1-3)[Fuc(a1-2)Gal(b1-4)GlcNAc(b1-2)Man(a1-6)]Man(b1-4)GlcNAc(b1-4)GlcNAc
Procedure, shortened: as §1

[3] = target: Fuc(a1-2)Gal(b1-4)GlcNAc(b1-3)Gal(b1-4)GlcNAc(b1-2)Man(a1-3)[Fuc(a1-2)Gal(b1-4)GlcNAc(b1-3)Gal(b1-4)GlcNAc(b1-2)Man(a1-6)]Man(b1-4)GlcNAc(b1-4)GlcNAc
Procedure, shortened: as §1

[4] = target: Fuc(a1-2)Gal6S(b1-3)GlcNAc6S
Procedure, shortened: as §1

[5] = target: Fuc(a1-2)[Gal(a1-3)]Gal
Procedure, shortened: as §1

[6] = target: Fuc(a1-2)[Gal(a1-3)]Gal(b1-4)GlcNAc(b1-6)GalNAc
Procedure, shortened: as §1

[7] = target: Fuc(a1-2)[GalNAc(a1-3)]Gal(b1-4)GlcNAc(b1-2)Man
Procedure, shortened: as §1

[8] = target: Fuc(a1-2)[GalNAc(a1-3)]Gal(b1-4)GlcNAc(b1-3)Gal(b1-4)GlcNAc(b1-3)Gal(b1-4)GlcNAc
Procedure, shortened: as §1

[9] = target: Fuc(a1-3)[Gal(b1-4)]GlcNAc(b1-2)Man(a1-3)[Fuc(a1-3)[Gal(b1-4)]GlcNAc(b1-2)Man(a1-6)]Man(b1-4)GlcNAc(b1-4)[Fuc(a1-6)]GlcNAc
Procedure, shortened: as §1

[10] = target: Gal(a1-3)Gal
Procedure, shortened: as §1

[11] = target: Gal(a1-3)Gal(b1-4)GlcNAc(b1-3)GalNAc
Procedure, shortened: as §1

[12] = target: Gal(a1-4)Gal(b1-4)GlcNAc(b1-2)Man(a1-3)[Gal(a1-4)Gal(b1-4)GlcNAc(b1-2)Man(a1-6)]Man(b1-4)GlcNAc(b1-4)GlcNAc
Procedure, shortened: as §1

[13] = target: Gal(b1-2)Gal
Procedure, shortened: as §1

[14] = target: Gal(b1-3)GalNAc(b1-3)Gal
Procedure, shortened: as §1

[15] = target: Gal(b1-3)GalNAc(b1-4)[Neu5Ac(a2-3)]Gal(b1-4)Glc
Procedure, shortened: as §1

[16] = target: Gal(b1-4)GlcNAc(b1-2)Man
Procedure, shortened: as §1

[17] = target: Gal(b1-4)GlcNAc(b1-2)[Gal(b1-4)GlcNAc(b1-4)]Man(a1-3)[Gal(b1-4)GlcNAc(b1-2)Man(a1-6)]Man(b1-4)GlcNAc(b1-4)GlcNAc
Procedure, shortened: as §1

[18] = target: Gal(b1-4)GlcNAc(b1-3)Gal(b1-4)GlcNAc
Procedure, shortened: as §1

[19] = target: Gal(b1-4)GlcNAc(b1-3)Gal(b1-4)GlcNAc(b1-3)Gal(b1-4)GlcNAc(b1-3)Gal(b1-4)GlcNAc(b1-3)Gal(b1-4)GlcNAc(b1-2)Man(a1-3)[Gal(b1-4)GlcNAc(b1-3)Gal(b1-4)GlcNAc(b1-3)Gal(b1-4)GlcNAc(b1-3)Gal(b1-4)GlcNAc(b1-3)Gal(b1-4)GlcNAc(b1-2)Man(a1-6)]Man(b1-4)GlcNAc(b1-4)GlcNAc
Procedure, shortened: as §1

[20] = target: Gal(b1-4)GlcNAc(b1-3)Gal(b1-4)GlcNAc(b1-3)Gal(b1-4)GlcNAc(b1-3)Gal(b1-4)GlcNAc(b1-3)Gal(b1-4)GlcNAc(b1-2)Man(a1-3)[Gal(b1-4)GlcNAc(b1-3)Gal(b1-4)GlcNAc(b1-3)Gal(b1-4)GlcNAc(b1-3)Gal(b1-4)GlcNAc(b1-3)Gal(b1-4)GlcNAc(b1-2)Man(a1-6)]Man(b1-4)GlcNAc(b1-4)[Fuc(a1-6)]GlcNAc
Procedure, shortened: as §1

[21] = target: Gal3S(b1-3)GalNAc
Procedure, shortened: as §1

[22] = target: Gal6S(b1-4)GlcNAc6S
Procedure, shortened: as §1

[23] = target: GalNAc(b1-3)Gal(a1-4)Gal(b1-4)GlcNAc
Procedure, shortened: as §1

[24] = target: GalNAc(b1-3)GlcNAc
Procedure, shortened: as §1

[25] = target: GalNAc(b1-4)Gal(b1-4)Glc
Procedure, shortened: as §1

[26] = target: GalNAc(b1-4)GlcNAc(b1-3)GalNAc(b1-4)GlcNAc
Procedure, shortened: as §1

[27] = target: GalNAc3S(b1-4)GlcNAc
Procedure, shortened: as §1

[28] = target: GlcNAc(b1-2)Man(a1-3)[GlcNAc(b1-2)Man(a1-6)]Man(b1-4)GlcNAc(b1-4)[Fuc(a1-6)]GlcNAc
Procedure, shortened: as §1

[29] = target: GlcNAc(b1-2)Man(a1-3)[GlcNAc(b1-4)][GlcNAc(b1-2)Man(a1-6)]Man(b1-4)GlcNAc(b1-4)GlcNAc
Procedure, shortened: as §1

[30] = target: GlcNAc(b1-2)[GlcNAc(b1-6)]Man(a1-6)[GlcNAc(b1-4)][GlcNAc(b1-2)Man(a1-3)]Man(b1-4)GlcNAc(b1-4)GlcNAc
Procedure, shortened: as §1

[31] = target: GlcNAc(b1-3)Gal(b1-4)Glc
Procedure, shortened: as §1

[32] = target: GlcNAc(b1-3)Gal(b1-4)GlcNAc(b1-3)Gal(b1-4)GlcNAc(b1-3)Gal(b1-4)GlcNAc(b1-3)Gal(b1-4)GlcNAc(b1-2)Man(a1-3)[GlcNAc(b1-3)Gal(b1-4)GlcNAc(b1-3)Gal(b1-4)GlcNAc(b1-3)Gal(b1-4)GlcNAc(b1-3)Gal(b1-4)GlcNAc(b1-2)Man(a1-6)]Man(b1-4)GlcNAc(b1-4)[Fuc(a1-6)]GlcNAc
Procedure, shortened: as §1

[33] = target: GlcNAc(b1-3)Gal(b1-4)GlcNAc(b1-3)GalNAc
Procedure, shortened: as §1

[34] = target: GlcNAc(b1-3)Gal(b1-4)GlcNAc(b1-6)[GlcNAc(b1-3)]Gal(b1-4)GlcNAc
Procedure, shortened: as §1

[35] = target: GlcNAc(b1-3)[GlcNAc(b1-4)][GlcNAc(b1-6)]GlcNAc
Procedure, shortened: as §1

[36] = target: GlcNAc(b1-4)GlcNAc(b1-4)GlcNAc(b1-4)GlcNAc(b1-4)GlcNAc
Procedure, shortened: as §1

[37] = target: Kdn(a2-6)Gal(b1-4)GlcNAc
Procedure, shortened: as §1

[38] = target: Man(a1-2)Man(a1-6)[Man(a1-3)]Man(a1-6)[Man(a1-2)Man(a1-2)Man(a1-3)]Man
Procedure, shortened: as §1

[39] = target: Neu5Ac(a2-3)Gal(b1-4)GlcNAc(b1-2)[Neu5Ac(a2-3)Gal(b1-4)GlcNAc(b1-4)]Man(a1-3)[GlcNAc(b1-4)][Neu5Ac(a2-3)Gal(b1-4)GlcNAc(b1-2)[Neu5Ac(a2-3)Gal(b1-4)GlcNAc(b1-6)]Man(a1-6)]Man(b1-4)GlcNAc(b1-4)GlcNAc
Procedure, shortened: as §1

[40] = target: Neu5Ac(a2-3)Gal(b1-4)[Fuc(a1-3)]GlcNAc(b1-3)Gal(b1-4)[Fuc(a1-3)]GlcNAc(b1-3)Gal(b1-4)[Fuc(a1-3)]GlcNAc
Procedure, shortened: as §1

[41] = target: Neu5Ac(a2-3)GalNAc
Procedure, shortened: as §1

[42] = target: Neu5Ac(a2-6)Gal(b1-4)GlcNAc(b1-2)Man(a1-3)[Gal(b1-4)GlcNAc(b1-2)Man(a1-6)]Man(b1-4)GlcNAc(b1-4)GlcNAc
Procedure, shortened: as §1

[43] = target: Neu5Ac(a2-6)Gal(b1-4)GlcNAc(b1-2)Man(a1-6)Man(b1-4)GlcNAc(b1-4)GlcNAc
Procedure, shortened: as §1

[44] = target: Neu5Ac(a2-6)Gal(b1-4)GlcNAc(b1-3)Gal(b1-4)GlcNAc(b1-6)[Gal(b1-3)]GalNAc
Procedure, shortened: as §1

[45] = target: Neu5Ac(a2-6)Gal(b1-4)GlcNAc(b1-6)[Gal(b1-3)GlcNAc(b1-3)]Gal(b1-4)Glc
Procedure, shortened: as §1

[46] = target: Neu5Ac(a2-6)Gal(b1-4)GlcNAc6S
Procedure, shortened: as §1

[47] = target: Neu5Gc(a2-3)Gal(b1-3)[Fuc(a1-4)]GlcNAc
Procedure, shortened: as §1

B1: pTFF2 (Sus scrofa), P01359 (protein)
chain: KPAACRCSRQDPKNRVNCGFPGITSDQCFTSGCCFDSQVPGVPWCFKPLPAQESEECVMEVSARKNCGYPGISPEDCAARNCCFSDTIPEVPWCFFPMSVEACHY
glycan array binding signal (z-score) [1]: -0.047
glycan array binding signal (z-score) [2]: 0.121
glycan array binding signal (z-score) [3]: 0.716
glycan array binding signal (z-score) [4]: -0.991
glycan array binding signal (z-score) [5]: -0.204
glycan array binding signal (z-score) [6]: -0.303
glycan array binding signal (z-score) [7]: 0.535
glycan array binding signal (z-score) [8]: -0.048
glycan array binding signal (z-score) [9]: -0.109
glycan array binding signal (z-score) [10]: -0.276
glycan array binding signal (z-score) [11]: 0.196
glycan array binding signal (z-score) [12]: 2.45
glycan array binding signal (z-score) [13]: -1.31
glycan array binding signal (z-score) [14]: 2.98
glycan array binding signal (z-score) [15]: 2.82
glycan array binding signal (z-score) [16]: -2.22
glycan array binding signal (z-score) [17]: -0.702
glycan array binding signal (z-score) [18]: -0.47
glycan array binding signal (z-score) [19]: 2.48
glycan array binding signal (z-score) [20]: 2.62
glycan array binding signal (z-score) [21]: 0.185
glycan array binding signal (z-score) [22]: 0.285
glycan array binding signal (z-score) [23]: -0.4
glycan array binding signal (z-score) [24]: 0.736
glycan array binding signal (z-score) [25]: 4.38
glycan array binding signal (z-score) [26]: -0.11
glycan array binding signal (z-score) [27]: 2.64
glycan array binding signal (z-score) [28]: -1.4
glycan array binding signal (z-score) [29]: 0.002
glycan array binding signal (z-score) [30]: 0.104
glycan array binding signal (z-score) [31]: -0.368
glycan array binding signal (z-score) [32]: 4.15
glycan array binding signal (z-score) [33]: 3.21
glycan array binding signal (z-score) [34]: -0.954
glycan array binding signal (z-score) [35]: 0.277
glycan array binding signal (z-score) [36]: -0.168
glycan array binding signal (z-score) [37]: 0.54
glycan array binding signal (z-score) [38]: 0.712
glycan array binding signal (z-score) [39]: 6.13
glycan array binding signal (z-score) [40]: -0.094
glycan array binding signal (z-score) [41]: 1.05
glycan array binding signal (z-score) [42]: 0.708
glycan array binding signal (z-score) [43]: 2.29
glycan array binding signal (z-score) [44]: -0.859
glycan array binding signal (z-score) [45]: -0.007
glycan array binding signal (z-score) [46]: -1.45
glycan array binding signal (z-score) [47]: 0.024
